“And” between values parts separate entries of the source, which are not always exact repeats. Equal values may be shown once. Inconclusive results are not listed. A structure can be active in one record and inactive in another. The source made the active and inactive calls. Rule for the calls, unless noted: active = hit-call score of the fitted dose curve at least 0.9, where 1 is the maximum; inconclusive = response in the unintended direction; inactive = score below 0.9.
Experiments:
[1] = ATG_XTT_Cytotoxicity: Cytotoxicity Assessment in the Attagene TRANS-FACTORIAL HepG2 Assay (AID 2283584);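 for AC50: XTT signal for cell number as viability in transfected HepG2 cells; cells exposed to compound for 24 h before reading; active means loss of viability signal versus DMSO baseline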
How it was run: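 24 h chemical exposure of reporter-transfected HepG2; XTT signal loss vs DMSO indicates cytotoxicity.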

[2] = read-out: X-box binding protein 1 (XBP1), XBP1 (gene 7494); assay: LTEA_HepaRG_XBP1: Life Technologies and Expression Analysis (LTEA) Assay for X-box binding protein 1 (XBP1) using HepaRG (AID 2283540; active = hit-call score of the fitted dose curve at least 0.9, where 1 is the maximum; inactive = score below 0.9); settings: mRNA level, 48 h; actives raise or lower the signal
How it was run: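 Eight concentrations (half-log, highest 100 uM, 0.5% DMSO) tested in duplicate on HepaRG cells over 48 h in serum-free induction medium; qRT-PCR of XBP1 normalised to ACTB, GAPDH, POLR2A.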

[3] = LTEA_HepaRG_LDH_cytotoxicity: Cytotoxicity Assessment in the Life Technologies and Expression Analysis (LTEA) Assay (AID 2283563);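 for AC50: LDH activity released into spent culture medium as a marker of cell death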
How it was run: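 Spent-medium LDH after 48 h chemical exposure of HepaRG cells in serum-free induction medium; eight concentrations, half-log dilutions from 100 uM, duplicate wells, fitted upward relative to 0.5% DMSO.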

[4] = TOX21_p53_BLA_p2_viability: Viability Assessment in the Tox21 HCT-116 p53 Agonism Beta-lactamase Assay, Phase 2 (AID 2283591);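 note: compound exposure lasted 16 h at 37 °C; actives lower the ATP signal meaning cytotoxicity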
How it was run: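 HCT-116 p53-bla cells (4000/well) rested 5 h at 37C, then received compounds in DMSO (217-fold dilution) for 16 h at 37C, 5% CO2. After the CCF4 read, CellTiter-Glo was added; ATP luminescence was read after 30 min at room temperature.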

[5] = target: Cellular tumor antigen p53 (Homo sapiens) (UniProt P04637); assay: TOX21_p53_BLA_p2_ratio: Tox21 HCT-116 p53 Agonism Beta-lactamase Assay, Ratio, Phase 2 (AID 2283592)
How it was run: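 Human colon HCT116 cells with an inducible p53 beta-lactamase reporter are exposed to test chemicals for 16 h at 37C. Reporter induction is read as the 460/530 nm emission ratio after CCF4-AM loading, normalized to DMSO.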

[6] = TOX21_p53_BLA_p3_viability: Viability Assessment in the Tox21 HCT-116 p53 Agonism Beta-lactamase Assay, Phase 3 (AID 2283593);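 note: cells exposed to compound for 16 h before reading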
How it was run: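 HCT-116 cells (4000/well) rested 5 h at 37C, then got DMSO compounds by pin tool (217-fold dilution) for 16 h at 37C, 5% CO2. After the bla read, CellTiter-Glo was added and luminescence read at 30 min, room temperature.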

[7] = target: Cellular tumor antigen p53 (Homo sapiens) (UniProt P04637); assay: TOX21_p53_BLA_p3_ratio: Tox21 HCT-116 p53 Agonism Beta-lactamase Assay, Ratio, Phase 3 (AID 2283596)
How it was run: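 HCT116 p53-bla cells (4000/well) given compound in DMSO (217-fold dilution) after 5 h, incubated 16 h at 37C. CCF4-AM substrate 2 h at room temperature; 460/530 nm emission ratio, gain fitted against DMSO.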

[8] = TOX21_p53_BLA_p4_viability: Viability Assessment in the Tox21 HCT-116 p53 Agonism Beta-lactamase Assay, Phase 4 (AID 2283597);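 note: hits lower the luminescence signal meaning cytotoxicity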
How it was run: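 Luminescent ATP readout (CellTiter-Glo, 30 min, room temperature) in the same wells as the p53 bla ratio. HCT116 cells were treated for 16 h at 37C with DMSO-dissolved compounds.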

[9] = target: Cellular tumor antigen p53 (Homo sapiens) (UniProt P04637); assay: TOX21_p53_BLA_p5_ratio: Tox21 HCT-116 p53 Agonism Beta-lactamase Assay, Ratio, Phase 5 (AID 2283599)
How it was run: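 HCT-116 cells carrying a p53-inducible beta-lactamase reporter were seeded at 4000 cells/well and dosed after 5 h with compound in DMSO (217-fold dilution). After 16 h at 37C, CCF4-AM substrate was added for 2 h, and the 460/530 nm emission ratio was scored as gain-of-signal versus DMSO.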

[10] = TOX21_p53_BLA_p5_viability: Viability Assessment in the Tox21 HCT-116 p53 Agonism Beta-lactamase Assay, Phase 5 (AID 2283600)
How it was run: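 Seeded cells (4000/well) settle 5 h before compound addition. Plates then incubate 16 h at 37C, receive FRET substrate for 2 h, and finally CellTiter-Glo, with luminescence measured after a 30 min room-temperature incubation.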

[11] = target: Cellular tumor antigen p53 (Homo sapiens) (UniProt P04637); assay: TOX21_p53_BLA_p4_ratio: Tox21 HCT-116 p53 Agonism Beta-lactamase Assay, Ratio, Phase 4 (AID 2283601)
How it was run: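 HCT116 cells carrying an inducible beta-lactamase reporter were plated at 4000 cells/well, rested 5 h, then exposed to compounds in DMSO (217-fold dilution) for 16 h at 37C. CCF4-AM substrate was loaded 2 h at room temperature; 460/530 nm emission ratio scored gain-of-signal versus DMSO.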

[12] = Tanguay_ZF_120hpf_MORT_legacy: (Legacy) Oregon State University Tanguay Lab 120 Hour Post-fertilization zebrafish Assay for Mortality (AID 2283633);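 for AC50: fitted as increase in binary mortality versus DMSO negative control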
How it was run: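 Single dechorionated Tropical 5D embryos were held with test chemical (0.64% DMSO final) from 6 to 120 hpf at 28C under foil. Deaths at 24 or 120 hpf were recorded as binary calls, analysed for increase over DMSO controls.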

[13] = Tanguay_ZF_120hpf_YSE_legacy: (Legacy) Oregon State University Tanguay Lab 120 Hour Post-fertilization zebrafish Assay for Yolk Sac Edema (AID 2283634);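 for AC50: actives raise the incidence of yolk sac edema above the DMSO baseline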
How it was run: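 Single dechorionated embryos were held in sealed plates at 28C with test chemical (0.64% DMSO final) from 6 hpf until 120 hpf. Edema of the yolk sac was then recorded as a binary endpoint; non-mortality endpoints were skipped for dead embryos.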

[14] = Tanguay_ZF_120hpf_AXIS_legacy: (Legacy) Oregon State University Tanguay Lab 120 Hour Post-fertilization zebrafish Assay for Body Axis Malformation (AID 2283635);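 for AC50: potency for an increased fraction of larvae scored with body axis malformation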
How it was run: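 Each dechorionated embryo was exposed alone from 6 hpf, with DMSO at 0.64% (vol/vol) and trimethyltin chloride 5 uM as positive control. Axis malformation was recorded at 120 hpf unless the embryo had died.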

[15] = Tanguay_ZF_120hpf_EYE_legacy: (Legacy) Oregon State University Tanguay Lab 120 Hour Post-fertilization zebrafish Assay for Eye Malformation (AID 2283636);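 note: binary presence or absence of eye malformation scored by brightfield in 120 hpf larvae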
How it was run: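 Dechorionated wild-type Tropical 5D zebrafish embryos were exposed statically from 6 hpf, one per well, to 120 hpf at 28C in sealed, foil-covered plates with 0.64% DMSO. Eye malformation was scored present/absent by brightfield microscopy against DMSO controls.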

[16] = Tanguay_ZF_120hpf_OTIC_legacy: (Legacy) Oregon State University Tanguay Lab 120 Hour Post-fertilization zebrafish Assay for Otic Vesicle Malformation (AID 2283639)
How it was run: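 Tropical 5D wild-type zebrafish embryos were exposed statically in sealed, foil-covered plates at 28C until 120 hpf, with 0.64% (vol/vol) DMSO final. Otic vesicle malformation was scored present/absent by brightfield microscopy, with DMSO as baseline.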

[17] = Tanguay_ZF_120hpf_PE_legacy: (Legacy) Oregon State University Tanguay Lab 120 Hour Post-fertilization zebrafish Assay for Pericardial Edema (AID 2283640);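 for AC50: potency for increased incidence of pericardial edema versus DMSO baseline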
How it was run: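 Zebrafish larvae are exposed from early development to 120 hpf at 28C, with 0.64% DMSO final. Each surviving larva receives a yes/no pericardial edema call by brightfield imaging, analysed relative to the DMSO baseline.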

[18] = Tanguay_ZF_120hpf_SOMI_legacy: (Legacy) Oregon State University Tanguay Lab 120 Hour Post-fertilization zebrafish Assay for Somite Malformation (AID 2283647)
How it was run: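 Somitogenesis defects are recorded as binary calls in whole larvae at 120 hpf after continuous static chemical exposure starting at 6 hpf in dechorionated 5D embryos. DMSO serves as negative control and baseline.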

[19] = Tanguay_ZF_120hpf_PFIN_legacy: (Legacy) Oregon State University Tanguay Lab 120 Hour Post-fertilization zebrafish Assay for Pectoral Fin Malformation (AID 2283648);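 note: each larva judged yes or no for fin defect by brightfield with dead larvae skipped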
How it was run: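 Tropical 5D wild-type embryos, dechorionated with pronase at 4 hpf, were placed singly in wells at 6 hpf and statically exposed until 120 hpf at 28C, sealed and dark, with 0.64% (vol/vol) final DMSO; pectoral fin malformation scored present/absent.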

[20] = Tanguay_ZF_120hpf_SNOU_legacy: (Legacy) Oregon State University Tanguay Lab 120 Hour Post-fertilization zebrafish Assay for Snout Malformation (AID 2283637)
How it was run: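 Tropical 5D wild-type zebrafish embryos, dechorionated with pronase at 4 hpf, were exposed singly from 6 hpf to 120 hpf statically at 28C in 0.64% DMSO. Snout malformation was scored present/absent by brightfield microscopy, fitted against DMSO.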

Measured: AC50

Sequence of Cellular tumor antigen p53 (Homo sapiens) (P04637 whole entry, looked up): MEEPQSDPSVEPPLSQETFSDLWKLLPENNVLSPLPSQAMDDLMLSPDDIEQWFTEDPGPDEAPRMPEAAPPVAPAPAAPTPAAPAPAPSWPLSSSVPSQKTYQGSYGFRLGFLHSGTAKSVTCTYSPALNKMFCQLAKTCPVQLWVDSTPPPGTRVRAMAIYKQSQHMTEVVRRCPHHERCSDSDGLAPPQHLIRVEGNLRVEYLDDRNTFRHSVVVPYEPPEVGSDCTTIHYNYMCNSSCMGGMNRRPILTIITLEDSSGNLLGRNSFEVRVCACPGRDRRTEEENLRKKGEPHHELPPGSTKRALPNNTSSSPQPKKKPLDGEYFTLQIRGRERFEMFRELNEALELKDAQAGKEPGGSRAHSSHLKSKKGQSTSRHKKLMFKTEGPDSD

O=Cc1cccc(Oc2ccccc2)c1
inactive: [1]

CC(C)(C)CC(C)(C)c1ccc(O)cc1
active: [3] 77 µM | [1] 26.7 µM and 58.4 µM and 53.9 µM | [4] 64.5 µM and 42.4 µM | [5] 74.7 µM and 35.4 µM | [6] 35 µM | [7] 41.9 µM | [8] 69 µM and 22.2 µM | [9] 61.9 µM and 38.6 µM | [10] 65.3 µM and 39.6 µM | [11] 79.4 µM
inactive: [2] | [1] | [6] | [7] | [11] | [12] | [13] | [14] | [15] | [16] | [17] | [18] | [19]

Cc1cc(Cl)ccc1O[C@H](C)C(=O)O
inactive: [1]

COc1cc(-c2ccc(N)c(OC)c2)ccc1N
active: [5] 63 µM | [7] 63.6 µM | [11] 64 µM | [13] 32.8 µM | [15] 57 µM | [20] 12 µM | [17] 12.5 µM | [19] 87.5 µM
inactive: [2] | [3] | [1] | [4] | [5] | [6] | [7] | [8] | [10] | [11] | [12] | [13] | [14] | [15] | [20] | [16] | [17] | [18] | [19]

O=C(O)C(Cl)(Cl)Cl
inactive: all assays above

Cc1ccccc1N
not listed: [5] | [9] | [14] | [16]
inactive: all other assays above

O=C1C2(Cl)C3(Cl)C4(Cl)C(Cl)(Cl)C5(Cl)C3(Cl)C1(Cl)C5(Cl)C24Cl (centres undefined)
inactive: [1] | [12] | [16] | [18] | [19]
active: [2] 92.4 µM | [3] 72.1 µM | [1] 31.8 µM and 35.1 µM | [4] 73.9 µM and 73.7 µM | [5] 82.6 µM and 60.4 µM | [6] 80.6 µM and 78.5 µM | [7] 72.4 µM and 85.4 µM | [8] 68.4 µM and 66.4 µM | [10] 82 µM and 83.7 µM | [11] 83.2 µM and 60.3 µM | [13] 72.1 µM | [14] 6.6 µM | [15] 79.7 µM | [20] 9.66 µM | [17] 38.8 µM

O=[N+]([O-])c1ccc(O)c([N+](=O)[O-])c1
active: [2] 13.2 µM | [3] 88.5 µM | [5] 69 µM and 63.7 µM | [7] 78.5 µM | [9] 79.2 µM | [12] 26.4 µM
inactive: [1] | [4] | [6] | [7] | [8] | [9] | [10] | [11] | [13] | [15] | [20] | [16] | [17] | [19]

NC(=O)O
not listed: [4] | [5] | [6] | [7] | [8] | [14] | [16] | [19]
inactive: all other assays above

CCCCCCCCc1ccc(O)cc1
not listed: [9]
inactive: all other assays above
